Hits are enriched below; roughly 2.4% of the tested compounds scored in any of these assays.
TNF necrop inh: blocks TNF-alpha induced death of Jurkat FADD-/- cells | Jurkat FADD-/- TNF necroptosis rescue, ATP luminescence, 24 h; 0 = TNF only, 100 = no-TNF cells | activation (protection from cell death), % at 10 µM | 220,000 compounds, 0.068% hits;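 active means activation, meaning protection from cell death, of at least 50% relative to plate controls; inactive means activation below 50%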;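 further: necroptosis triggered by 40 ng/mL TNF-alpha added together with compound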
WT yeast gro inh: growth inhibition of WT yeast, mitochondrial fusion screen; mitochondrial fusion phenotypic screen, WT strain; inhibition, % at 10 µM; 190,000 compounds, 2.1% hits; AID 1362; in the data active means inhibition above about 58%; tested in S. cerevisiae
zVAD death inh: blocks zVAD induced death of L929 cells; L929 zVAD necroptosis rescue, ATP luminescence, 24 h; with zVAD 60 µM; viability rescue, % at 10 µM; 220,000 compounds, 0.38% hits;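 active means activation, scaled between plate controls, above about 75%, limit read from the data; inactive means activation under that limit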;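 further: 0% = zVAD with DMSO and 100% = DMSO alone without zVAD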
PERK inh: blocks human PERK kinase; AID 1416; Q9NZJ5; inhibition, % at 5.6 µM; 220,000 compounds, 0.17% hits; CHO PERK-DD fusion, SEAP luminescence translation reporter;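 active means inhibition above the mean inhibition of all tested compounds plus 3 SD, set separately per screening campaign, cut at about 2.9% in these data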;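 further: PERK kinase domain activated by AP20187 dimerizer at 100 nM; 0% = DMSO with dimerizer and 100% = rapamycin at 8.4 µM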
Target sequence (Q9NZJ5 whole entry, looked up, the tested form may be a part): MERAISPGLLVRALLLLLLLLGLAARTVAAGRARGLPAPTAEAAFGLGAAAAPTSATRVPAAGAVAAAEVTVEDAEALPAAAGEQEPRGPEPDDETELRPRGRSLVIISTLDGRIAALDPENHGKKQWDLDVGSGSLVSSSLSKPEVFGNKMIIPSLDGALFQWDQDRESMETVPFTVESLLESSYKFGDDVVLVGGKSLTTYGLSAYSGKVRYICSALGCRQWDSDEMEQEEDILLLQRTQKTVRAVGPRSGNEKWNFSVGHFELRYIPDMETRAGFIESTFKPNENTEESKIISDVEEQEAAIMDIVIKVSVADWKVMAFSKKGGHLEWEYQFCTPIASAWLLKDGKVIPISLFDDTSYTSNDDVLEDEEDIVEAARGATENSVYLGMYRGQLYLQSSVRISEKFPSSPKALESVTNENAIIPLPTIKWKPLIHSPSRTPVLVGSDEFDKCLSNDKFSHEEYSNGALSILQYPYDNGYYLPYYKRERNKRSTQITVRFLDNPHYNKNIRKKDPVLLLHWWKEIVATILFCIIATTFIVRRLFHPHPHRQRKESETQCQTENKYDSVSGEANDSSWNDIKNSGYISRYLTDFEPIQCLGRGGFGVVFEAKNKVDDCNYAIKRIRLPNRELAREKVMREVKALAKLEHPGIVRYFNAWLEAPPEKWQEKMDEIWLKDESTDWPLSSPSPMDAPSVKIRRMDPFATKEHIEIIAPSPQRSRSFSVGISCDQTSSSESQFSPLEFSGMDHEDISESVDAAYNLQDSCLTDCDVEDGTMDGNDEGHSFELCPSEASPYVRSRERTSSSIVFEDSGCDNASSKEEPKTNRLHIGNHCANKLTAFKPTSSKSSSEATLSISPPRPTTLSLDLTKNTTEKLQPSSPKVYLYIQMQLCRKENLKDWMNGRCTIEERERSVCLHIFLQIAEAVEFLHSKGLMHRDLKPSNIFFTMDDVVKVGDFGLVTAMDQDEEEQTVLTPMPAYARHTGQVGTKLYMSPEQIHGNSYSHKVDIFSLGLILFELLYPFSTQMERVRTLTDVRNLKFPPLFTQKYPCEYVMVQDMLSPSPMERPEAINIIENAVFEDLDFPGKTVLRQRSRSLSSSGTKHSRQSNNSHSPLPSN
DTT redox prof: compounds producing H2O2 with reducing agent – biochemical, NIH compound library profiling, artefact control for MLSCN library redox annotation, primary screen. DTT-dependent redox cycling H2O2, phenol red/HRP absorbance; 100% = 100 µM peroxide control, 0% = buffer. activation, % at 10 µM. 200,000 compounds, 0.03% hits;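 active means activation of at least 50% relative to the plate's high and low controls in the primary single-dose screen; inactive means activation below 50%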;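 further: compound incubated with DTT at 0.8 mM final as the reducing agent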
PKD1 inh: blocks activity of human protein kinase D1; Q15139; 200,000 compounds, 0.056% hits; PKD1 kinase fluorescence polarization assay; AID 797; inhibition, % (concentration not given with the values); in the data active means inhibition above about 50%
The depositor's hits bear a star.

O=C(Nc1ccccc1)Nc1cc(OCC(F)(F)F)cc(OCC(F)(F)F)c1 was read as TNF necrop inh -6, WT yeast gro inh 86*, zVAD death inh 1, PERK inh -1, DTT redox prof -1 and PKD1 inh -3.
For COC(=O)c1cc(NS(=O)(=O)c2ccc(C)c3ccccc23)ccc1N1CCOCC1 the results were TNF necrop inh 2, zVAD death inh 0 and PERK inh -2.
For CC(C)Cc1csc(NC(=O)c2ccc(Br)cc2)c1C(=O)O the results were TNF necrop inh -1, zVAD death inh 1 and PERK inh 3.2*.
Screening N#Cc1c(N)nc2c(c1-c1ccc3c(c1)OCO3)CCc1ccccc1-2 returned TNF necrop inh 1, WT yeast gro inh 62*, zVAD death inh 0, PERK inh 0, DTT redox prof 0 and PKD1 inh -3.
Screening S=c1[nH]nc(COc2ccccc2)n1/N=C/c1ccncc1 returned TNF necrop inh 0, WT yeast gro inh 1, zVAD death inh 1, PERK inh 1, DTT redox prof 0 and PKD1 inh 4.
`CC(=O)N1CCN(c2c(F)c(F)c(C(F)(F)F)c(F)c2F)CC1` gave TNF necrop inh -2, WT yeast gro inh 0, zVAD death inh 1, PERK inh 1, DTT redox prof -1 and PKD1 inh 3.
S=c1[nH]c(-c2ccc(Cl)cc2)cs1 was read as TNF necrop inh 0, WT yeast gro inh 65*, zVAD death inh 0, PERK inh 0, DTT redox prof 0 and PKD1 inh 6.
For CC(=O)Nc1ccc(NC(=O)Nc2cc(C)cc(C)c2)cc1 the results were TNF necrop inh 0, zVAD death inh 19 and PERK inh 3.6*.
For S=C(c1ccc(-c2cccc(Cl)c2)o1)N1CCCCC1 the results were TNF necrop inh -1, WT yeast gro inh 58*, zVAD death inh -1, PERK inh 0, DTT redox prof -1 and PKD1 inh -3.
For CCn1nnc(NC(=O)COc2ccc([N+](=O)[O-])cc2)n1 the results were TNF necrop inh 3, zVAD death inh 0 and PERK inh 3.0*.
`CCN1CCN(c2cc(-c3ccccc3)nc3cc(-c4cccc(F)c4)nn23)CC1` gave TNF necrop inh 1, WT yeast gro inh 82*, zVAD death inh 0, PERK inh -1, DTT redox prof 1 and PKD1 inh -5.
COc1ccccc1NC(=O)c1cccc(NC(=O)c2ccco2)c1 was read as TNF necrop inh 1, WT yeast gro inh 74*, zVAD death inh 0, PERK inh -1, DTT redox prof 0 and PKD1 inh -3.
Screening Cc1cc(NC(=O)COC(=O)c2n[nH]c3ccccc23)no1 returned TNF necrop inh -1, WT yeast gro inh -1, zVAD death inh 0, PERK inh 1, DTT redox prof 0 and PKD1 inh -4.
Screening CC(C)(C)[C@H]1C=C(C(=O)N2CCN(Cc3ccccc3)CC2)O[C@@H](OCc2ccc(CO)cc2)C1 returned TNF necrop inh 3, WT yeast gro inh 72*, zVAD death inh 0, PERK inh 1, DTT redox prof 0 and PKD1 inh -3.
Screening COc1cccc(NC(=S)N/N=C2/CCCCc3ccccc32)c1 returned TNF necrop inh 0, WT yeast gro inh 65*, zVAD death inh 0, PERK inh 0, DTT redox prof 1 and PKD1 inh -3.
CCN(CC)C(=O)C1CC(=O)N(c2ccc(F)c(Cl)c2)C1 (stereo not drawn) was read as TNF necrop inh -2, WT yeast gro inh 59*, zVAD death inh 0, PERK inh 0, DTT redox prof 4 and PKD1 inh 18.
`Cc1ccc(C(=O)Nc2cc(Cl)ccc2N2CCCCC2)s1` gave TNF necrop inh -1, WT yeast gro inh 68*, zVAD death inh 0, PERK inh 0, DTT redox prof 0 and PKD1 inh -1.
CCC(=O)Nc1ccc(C(=O)CSc2nc3ccccc3[nH]2)cc1 was read as TNF necrop inh 1, WT yeast gro inh -3, PERK inh 1, DTT redox prof 0 and PKD1 inh -9.
Screening CCc1ccccc1OCC(=O)NC1CCCC1 returned TNF necrop inh -1, WT yeast gro inh 4, zVAD death inh 0, PERK inh 0, DTT redox prof -1 and PKD1 inh -6.
CC[N+](C)(C)CC/C=C1/c2ccccc2Sc2ccc(Cl)cc21 was read as TNF necrop inh 2, zVAD death inh 0 and PERK inh 1.
For O=C(Nc1cccc(Cl)c1)Nc1cccc(Cl)c1 the results were TNF necrop inh 2, WT yeast gro inh -12, zVAD death inh 0, PERK inh -1, DTT redox prof 0 and PKD1 inh -7.
`CCC(=O)NNC(=O)CCC(=O)Nc1cccc(Cl)c1C` gave TNF necrop inh 1, WT yeast gro inh -1, zVAD death inh 0, PERK inh 3.0*, DTT redox prof -4 and PKD1 inh -6.
COc1ccc(N(CC(=O)NCc2ccc(C)cc2)S(=O)(=O)c2c(C)nn(C)c2C)cc1 was read as TNF necrop inh 2, WT yeast gro inh -4, PERK inh 0, DTT redox prof 0 and PKD1 inh -3.
CN(C)CC/C=C1\c2ccccc2Sc2ccc(Cl)cc21 was read as TNF necrop inh 0, WT yeast gro inh 87*, zVAD death inh 4, PERK inh -1, DTT redox prof 0 and PKD1 inh 2.
`O=c1oc(/C=C/c2ccccc2)nc2sc3c(c12)CCC3` gave TNF necrop inh -1, WT yeast gro inh -7, zVAD death inh 0, PERK inh 0, DTT redox prof 0 and PKD1 inh -4.
CN(C)CCCN(C(=O)CCc1ccccc1)c1nc2ccc(F)cc2s1 was read as TNF necrop inh 4, WT yeast gro inh 89*, zVAD death inh 3, PERK inh 0, DTT redox prof 0 and PKD1 inh -5.
CN(C)C(=O)c1ccc(-c2cc(C(F)(F)F)n(C)n2)s1 was read as TNF necrop inh -1, zVAD death inh 0 and PERK inh 0.
CCOC(=O)c1c(C)[nH]c(C)c1C(=O)COC(=O)/C=C/c1cccc(C(F)(F)F)c1 was read as TNF necrop inh -1, WT yeast gro inh 58*, zVAD death inh 0, PERK inh -1, DTT redox prof 0 and PKD1 inh -3.
`Cc1nc2sccc2c(=O)n1N` gave TNF necrop inh 1, WT yeast gro inh -9, zVAD death inh 1, PERK inh 1, DTT redox prof 0 and PKD1 inh 5.

Assay outcomes: PubChem, several laboratories
